# Experimental data from PubChem BioAssay (NCI).
# About 79,000 compounds went through this panel and 15% of them were active in at least one assay; those are over-represented in the sample as a whole. Values without a mark were called inactive. Active and inactive are the calls of the source. No stated cut-off is given here; in the data, active means growth inhibition above about 70%; inactive means the rest.
# Columns and labels:
# [1] = NCI Yeast Anticancer Drug Screen. Data for the rad52 strain (AID 147);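 further: 0% = growth of vehicle-treated control cultures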; details: S. cerevisiae rad52 mutant growth inhibition, hits give high values
# Method in brief: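 Screen used a yeast mutant impaired in DNA repair. After compound exposure, growth was measured. Values reflect inhibition compared with vehicle-treated cells.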
# [2] = NCI Yeast Anticancer Drug Screen. Data for the wt1 strain (AID 149);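 further: 0% = growth of vehicle-treated wt1 cultures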; details: S. cerevisiae wt1 strain (SPY 50644) growth inhibition, hits give high values
# Method in brief: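 wt1 yeast, compound-treated; % growth inhibition vs vehicle control.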
# [3] = NCI Yeast Anticancer Drug Screen. Data for the rad50EPP+ strain (AID 151);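 further: 0% = growth of vehicle-treated control cultures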; details: S. cerevisiae rad50 mutant strain, hits give high values
# Method in brief: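 Exposing the rad50EPP+ strain to each compound, growth was compared with vehicle-only cultures to give inhibition.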
# [4] = NCI Yeast Anticancer Drug Screen. Data for the mgt1 strain (AID 153); details: S. cerevisiae mgt1 mutant growth inhibition, hits give high values
# Method in brief: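 Genetically defined yeast (mgt1) treated with compound; inhibition of growth expressed against vehicle-treated controls.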
# [5] = NCI Yeast Anticancer Drug Screen. Data for the rad50 strain (AID 155);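 further: 0% = growth of vehicle-only cultures of the same strain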; details: S. cerevisiae rad50 strain growth inhibition, hits give high values
# Method in brief: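 Genetically altered yeast (DNA repair pathway); compound treatment; growth inhibition vs vehicle ctrl.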
# [6] = NCI Yeast Anticancer Drug Screen. Data for the mec2-1 strain (AID 157); details: S. cerevisiae mec2-1 strain, hits give high values
# Method in brief: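 Readout is yeast growth inhibition, normalised to vehicle-treated controls, in the mec2-1 strain exposed to compound.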
# [7] = NCI Yeast Anticancer Drug Screen. Data for the rad14 strain (AID 159);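 further: 0% = growth of vehicle-treated control cultures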; details: S. cerevisiae rad14 strain growth inhibition, hits give high values
# Method in brief: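 Test compounds were applied to a repair-deficient yeast strain. Its growth was then compared with that of cultures given vehicle alone, and inhibition was expressed relative to those controls.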
# [8] = NCI Yeast Anticancer Drug Screen. Data for the sgs1 mgt1 strain (AID 161);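 further: 0% = growth of cultures given vehicle only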; details: S. cerevisiae sgs1 mgt1 strain, hits give high values
# Method in brief: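 Yeast cells carrying a defined DNA-repair defect were exposed to test compounds. Growth inhibition was measured relative to vehicle-treated controls.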
# [9] = NCI Yeast Anticancer Drug Screen. Data for the CLN2oe strain (AID 163);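 further: 0% = growth of vehicle-only control cultures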; details: S. cerevisiae CLN2oe strain, hits give high values
# Method in brief: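 Values reflect how much compound exposure reduced yeast growth, referenced to vehicle-exposed cells. Assay organism is a strain with a defined genetic change affecting cell-cycle control.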
# [10] = NCI Yeast Anticancer Drug Screen. Data for the cln2 rad14 strain (AID 165);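 further: 0% = growth equal to vehicle treated cultures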; details: S. cerevisiae cln2 rad14 strain, hits give high values
# Method in brief: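 Relative to vehicle controls, growth inhibition of compound-treated cln2 rad14 yeast was recorded.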
# [11] = NCI Yeast Anticancer Drug Screen. Data for the bub3 strain (AID 167); details: S. cerevisiae bub3 mutant strain, hits give high values
# Method in brief: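 Yeast carrying a defined mutation is treated with each compound, and growth is compared with that of vehicle-exposed cells to give inhibition.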
# [12] = NCI Yeast Anticancer Drug Screen. Data for the wt2 strain (AID 169);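 further: 0% = growth of vehicle-treated yeast cultures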; details: S. cerevisiae wt2 strain growth inhibition, hits give high values
# Method in brief: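 Values express reduction in yeast growth under compound treatment, referenced to vehicle-treated cells.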
# [13] = NCI Yeast Anticancer Drug Screen. Data for the mlh1 strain (AID 171);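 further: 0% = growth of vehicle-treated control cultures of the same strain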; details: S. cerevisiae mlh1 strain growth inhibition, hits give high values
# Method in brief: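 Steps: expose the defined-mutant yeast strain to compound; expose a parallel culture to vehicle; measure growth; express compound effect as inhibition relative to the vehicle culture.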
# [14] = NCI Yeast Anticancer Drug Screen. Data for the sgs1 strain (AID 173);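 further: 0% = growth of vehicle-only control cultures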; details: S. cerevisiae sgs1 mutant, hits give high values
# Method in brief: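 Treat defined-mutant yeast with compound; measure growth; calculate inhibition relative to vehicle-treated cells.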
# [15] = NCI Yeast Anticancer Drug Screen. Data for the mlh1 rad18 strain (AID 175); details: S. cerevisiae mlh1 rad18 strain growth inhibition, hits give high values
# Method in brief: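 Test agents were incubated with a yeast strain of defined genotype (DNA damage repair defect). Inhibition of growth was derived by comparison with vehicle-exposed cultures.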
# [16] = NCI Yeast Anticancer Drug Screen. Data for the rad18 strain (AID 177); details: S. cerevisiae rad18 mutant growth inhibition, hits give high values
# Method in brief: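 A genetically defined yeast mutant impaired in DNA damage repair was treated with test compounds, then its growth was measured against cultures receiving vehicle alone.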
# [17] = at 5.0 µM (retest, dose inferred, filed as 0.5)
# [18] = at 50.0 µM (retest, dose inferred, filed as 5.0)
smiles,measurement,setting,value
CO[C@@]1([C@@H](Cl)c2ccccc2)C(=O)N(C)/C(=C\c2ccccc2)C(=O)N1C,growth inhibition,[1]; at 1.2 µM,0%
same,growth inhibition,[1]; at 3.7 µM,1%
same,growth inhibition,[1]; at 11.0 µM,3%
same,growth inhibition,[1]; at 33.0 µM,7%
same,growth inhibition,[1]; at 100.0 µM,8%
same,growth inhibition,[2]; at 1.2 µM,0%
same,growth inhibition,[2]; at 3.7 µM,0%
same,growth inhibition,[2]; at 11.0 µM,-2%
same,growth inhibition,[2]; at 33.0 µM,-1%
same,growth inhibition,[2]; at 100.0 µM,-1%
same,growth inhibition,[3]; at 1.2 µM,-1%
same,growth inhibition,[3]; at 3.7 µM,-3%
same,growth inhibition,[3]; at 11.0 µM,-6%
same,growth inhibition,[3]; at 33.0 µM,0%
same,growth inhibition,[3]; at 100.0 µM,5%
same,growth inhibition,[4]; at 1.2 µM,-1%
same,growth inhibition,[4]; at 3.7 µM,-1%
same,growth inhibition,[4]; at 11.0 µM,-1%
same,growth inhibition,[4]; at 33.0 µM,39%
same,growth inhibition,[4]; at 100.0 µM,50%
same,growth inhibition,[5]; at 1.2 µM,2%
same,growth inhibition,[5]; at 3.7 µM,6%
same,growth inhibition,[5]; [17],-12%
same,growth inhibition,[5]; at 11.0 µM,9%
same,growth inhibition,[5]; at 33.0 µM,11%
same,growth inhibition,[5]; [18],14%
same,growth inhibition,[5]; at 50.0 µM,-7.3%
same,growth inhibition,[5]; at 100.0 µM,15%
same,growth inhibition,[6]; at 1.2 µM,-3%
same,growth inhibition,[6]; at 3.7 µM,-1%
same,growth inhibition,[6]; [17],-2%
same,growth inhibition,[6]; at 11.0 µM,0%
same,growth inhibition,[6]; at 33.0 µM,4%
same,growth inhibition,[6]; [18],4%
same,growth inhibition,[6]; at 50.0 µM,11%
same,growth inhibition,[6]; at 100.0 µM,8%
same,growth inhibition,[7]; at 1.2 µM,1%
same,growth inhibition,[7]; at 3.7 µM,3%
same,growth inhibition,[7]; at 11.0 µM,8%
same,growth inhibition,[7]; at 33.0 µM,10%
same,growth inhibition,[7]; at 100.0 µM,11%
same,growth inhibition,[8]; [17],-13%
same,growth inhibition,[8]; [18],96% (active)
same,growth inhibition,[8]; at 50.0 µM,43.6%
same,growth inhibition,[9]; at 1.2 µM,-1%
same,growth inhibition,[9]; at 3.7 µM,0%
same,growth inhibition,[9]; at 11.0 µM,-1%
same,growth inhibition,[9]; at 33.0 µM,5%
same,growth inhibition,[9]; at 100.0 µM,7%
same,growth inhibition,[10]; [17],-8%
same,growth inhibition,[10]; [18],15%
same,growth inhibition,[10]; at 50.0 µM,36.1%
same,growth inhibition,[11]; at 1.2 µM,-1%
same,growth inhibition,[11]; at 3.7 µM,-3%
same,growth inhibition,[11]; [17],-11%
same,growth inhibition,[11]; at 11.0 µM,0%
same,growth inhibition,[11]; at 33.0 µM,10%
same,growth inhibition,[11]; [18],20%
same,growth inhibition,[11]; at 50.0 µM,-6.35%
same,growth inhibition,[11]; at 100.0 µM,19%
same,growth inhibition,[12]; at 1.2 µM,2%
same,growth inhibition,[12]; at 3.7 µM,0%
same,growth inhibition,[12]; at 11.0 µM,-1%
same,growth inhibition,[12]; at 33.0 µM,48%
same,growth inhibition,[12]; at 100.0 µM,79% (active)
same,growth inhibition,[13]; at 1.2 µM,0%
same,growth inhibition,[13]; at 3.7 µM,-2%
same,growth inhibition,[13]; at 11.0 µM,-1%
same,growth inhibition,[13]; at 33.0 µM,9%
same,growth inhibition,[13]; at 100.0 µM,67%
same,growth inhibition,[14]; at 1.2 µM,-2%
same,growth inhibition,[14]; at 3.7 µM,-3%
same,growth inhibition,[14]; at 11.0 µM,-1%
same,growth inhibition,[14]; at 33.0 µM,35%
same,growth inhibition,[14]; at 100.0 µM,82% (active)
same,growth inhibition,[15]; [17],-10%
same,growth inhibition,[15]; [18],10%
same,growth inhibition,[15]; at 50.0 µM,9%
same,growth inhibition,[16]; at 1.2 µM,0%
same,growth inhibition,[16]; at 3.7 µM,0%
same,growth inhibition,[16]; at 11.0 µM,-1%
same,growth inhibition,[16]; at 33.0 µM,4%
same,growth inhibition,[16]; at 100.0 µM,9%
COC(=O)c1cnc(Cl)c([N+](=O)[O-])c1,growth inhibition,[1]; at 1.2 µM,17%
same,growth inhibition,[1]; at 3.7 µM,53%
same,growth inhibition,[1]; at 11.0 µM,94% (active)
same,growth inhibition,[1]; at 33.0 µM,98% (active)
same,growth inhibition,[1]; at 100.0 µM,99% (active)
same,growth inhibition,[2]; at 1.2 µM,6%
same,growth inhibition,[2]; at 3.7 µM,15%
same,growth inhibition,[2]; at 11.0 µM,82% (active)
same,growth inhibition,[2]; at 33.0 µM,99% (active)
same,growth inhibition,[2]; at 100.0 µM,99% (active)
same,growth inhibition,[3]; at 1.2 µM,14%
same,growth inhibition,[3]; at 3.7 µM,48%
same,growth inhibition,[3]; at 11.0 µM,93% (active)
same,growth inhibition,[3]; at 33.0 µM,98% (active)
same,growth inhibition,[3]; at 100.0 µM,99% (active)
same,growth inhibition,[4]; at 1.2 µM,2%
same,growth inhibition,[4]; at 3.7 µM,23%
same,growth inhibition,[4]; at 11.0 µM,92% (active)
same,growth inhibition,[4]; at 33.0 µM,99% (active)
same,growth inhibition,[4]; at 100.0 µM,99% (active)
same,growth inhibition,[5]; at 1.2 µM,22%
same,growth inhibition,[5]; at 3.7 µM,75% (active)
same,growth inhibition,[5]; [17],79% (active)
same,growth inhibition,[5]; at 11.0 µM,97% (active)
same,growth inhibition,[5]; at 33.0 µM,99% (active)
same,growth inhibition,[5]; [18],98% (active)
same,growth inhibition,[5]; at 50.0 µM,99.5% (active)
same,growth inhibition,[5]; at 100.0 µM,99% (active)
same,growth inhibition,[6]; at 1.2 µM,5%
same,growth inhibition,[6]; at 3.7 µM,10%
same,growth inhibition,[6]; [17],41%
same,growth inhibition,[6]; at 11.0 µM,72% (active)
same,growth inhibition,[6]; at 33.0 µM,98% (active)
same,growth inhibition,[6]; [18],99% (active)
same,growth inhibition,[6]; at 50.0 µM,99.5% (active)
same,growth inhibition,[6]; at 100.0 µM,99% (active)
same,growth inhibition,[7]; at 1.2 µM,2%
same,growth inhibition,[7]; at 3.7 µM,18%
same,growth inhibition,[7]; at 11.0 µM,39%
same,growth inhibition,[7]; at 33.0 µM,97% (active)
same,growth inhibition,[7]; at 100.0 µM,99% (active)
same,growth inhibition,[8]; [17],47%
same,growth inhibition,[8]; [18],99% (active)
same,growth inhibition,[8]; at 50.0 µM,99.3% (active)
same,growth inhibition,[9]; at 1.2 µM,0%
same,growth inhibition,[9]; at 3.7 µM,5%
same,growth inhibition,[9]; at 11.0 µM,48%
same,growth inhibition,[9]; at 33.0 µM,97% (active)
same,growth inhibition,[9]; at 100.0 µM,99% (active)
same,growth inhibition,[10]; [17],2%
same,growth inhibition,[10]; [18],98% (active)
same,growth inhibition,[10]; at 50.0 µM,94.8% (active)
same,growth inhibition,[11]; at 1.2 µM,2%
same,growth inhibition,[11]; at 3.7 µM,7%
same,growth inhibition,[11]; [17],24%
same,growth inhibition,[11]; at 11.0 µM,85% (active)
same,growth inhibition,[11]; at 33.0 µM,98% (active)
same,growth inhibition,[11]; [18],99% (active)
same,growth inhibition,[11]; at 50.0 µM,98.9% (active)
same,growth inhibition,[11]; at 100.0 µM,99% (active)
same,growth inhibition,[12]; at 1.2 µM,4%
same,growth inhibition,[12]; at 3.7 µM,20%
same,growth inhibition,[12]; at 11.0 µM,88% (active)
same,growth inhibition,[12]; at 33.0 µM,99% (active)
same,growth inhibition,[12]; at 100.0 µM,99% (active)
same,growth inhibition,[13]; at 1.2 µM,3%
same,growth inhibition,[13]; at 3.7 µM,11%
same,growth inhibition,[13]; at 11.0 µM,92% (active)
same,growth inhibition,[13]; at 33.0 µM,99% (active)
same,growth inhibition,[13]; at 100.0 µM,100% (active)
same,growth inhibition,[14]; at 1.2 µM,5%
same,growth inhibition,[14]; at 3.7 µM,20%
same,growth inhibition,[14]; at 11.0 µM,88% (active)
same,growth inhibition,[14]; at 33.0 µM,98% (active)
same,growth inhibition,[14]; at 100.0 µM,99% (active)
same,growth inhibition,[15]; [17],72% (active)
same,growth inhibition,[15]; [18],98% (active)
same,growth inhibition,[15]; at 50.0 µM,98.5% (active)
same,growth inhibition,[16]; at 1.2 µM,4%
same,growth inhibition,[16]; at 3.7 µM,29%
same,growth inhibition,[16]; at 11.0 µM,95% (active)
same,growth inhibition,[16]; at 33.0 µM,98% (active)
same,growth inhibition,[16]; at 100.0 µM,99% (active)
